Among the data in PubChem BioAssay are z-score values, retold here.

Values without a mark were called inactive. Calls of active or inactive are those of the source.

The nature of the assay: basal S. cerevisiae growth modulation, no modifier, primary screen, OD600, strain BY4716, 24 h, basal condition (AID 1173). The conditions noted are these: OD600, 24 h, higher = more signal, called active from +8 up or from −8 down.
In the case of `C#CCN1[C@@H](Cc2ccc(O)cc2)C(=O)O[C@H](Cc2ccccc2)[C@@H]1/C=C/C1CC1`, the z-score is -2.19.

For the compound `CCCCCCCCCCC(O)C1C=CC2C(=O)NC(=O)C2N1Nc1ccc(Cl)cc1Cl` (centres undefined), the z-score was -1.08.

Regarding `O=C(NCc1ccccc1)[C@@H]1c2ccccc2C(=O)N(C2Cc3ccccc3C2)[C@H]1c1ccc(CO)cc1`, the z-score is 0.848.

Take `CN(C)CCCCCCNC(=O)[C@@H]1C[C@@H]2C(=O)N3CCC[C@H]3C(=O)N2[C@@H]1c1ccc(O)cc1`: the z-score was -0.732.

`N#Cc1ccc(C(O)C2C=CC3C(=O)N(c4ccccc4)C(=O)C3N2Nc2ccccc2F)cc1` (centres undefined): the z-score is -2.13.

As to `COc1ccc([Si](C)(C)[C@@H]2[C@@H](CC(=O)N3Cc4ccccc4C[C@H]3CO)O[C@]3(C(=O)N(Cc4cccc(N5CCC5=O)c4)c4ccccc43)[C@H]2C)cc1`, the z-score is 0.984.

Take `CS(=O)(=O)CCOC(=O)C1=CC(CCCO)=CC(C2CC2)N(Cc2cc3c(cc2Br)OCO3)C=C1C(=O)OCCS(C)(=O)=O` (centres undefined): the z-score is -2.22.

As to `NC(=O)N1C(=O)C2C(C1=O)C1C=C(CCCO)C2C(C2CC2)N1Cc1cc2c(cc1Br)OCO2` (centres undefined), the z-score was -1.85.

`O=C1OCCC=C[C@H]2OC34C=CCN(CCN5CCOCC5)C(=O)[C@H]3N(CCCCCO)C(=O)[C@@H]4C12` (some centres undefined): the z-score was -0.987.

For the compound `CC(CO)N1C(=O)[C@@H]2C3C(=O)OCCC/C=C\[C@H]3OC23C=CCN(CCN2CCOCC2)C(=O)[C@@H]13` (some centres undefined), the z-score is -0.193.

In the case of `CCCCCCc1nc(-c2ccc(-c3ccc(Cl)c(Cl)c3)o2)c(C)c2c1[Si](C(C)C)(C(C)C)OC2`, the z-score is -4.18.

For `CCOc1cc(C(O)C2C=CC3C(=O)N(c4ccccc4)C(=O)C3N2Nc2ccc(C(C)C)cc2)ccc1O` (centres undefined), the z-score is -1.16.

For `CCOC(=O)C1=C[C@@H](C(C)C)N(S(=O)(=O)c2ccc(C)cc2)[C@H]1c1ccccc1F`, the z-score is 0.81.

As to `COc1cc2c(cc1O)C(c1cccs1)N(Cc1cccc(OC(F)(F)F)c1)CC2` (centres undefined), the z-score is -3.07.

For `C=CCN1C(=O)[C@]2(Cc3ccccc3)N=C(c3ccc(OCCCO)cc3)O[C@@H]2c2ccccc21`, the z-score is -1.34.

With `COc1ccc([Si](C)(C)[C@@H]2[C@@H](CCn3cc(CCO)nn3)O[C@]3(C(=O)N(Cc4cccc(N5C(=O)c6cccc7cccc5c67)c4)c4ccccc43)[C@H]2C)cc1`, the z-score is 0.348.

Regarding `C=CCN(Cc1ccccc1)C(=O)C(c1cccs1)N(C(=O)/C=C\C(=O)O)c1ccc(CCOCCO)cc1` (centres undefined), the z-score is 0.25.

With `COC(=O)c1c2oc(c1C(=O)OC)C(=O)NC1(CCCCC1)c1cn(nn1)C[C@H](Cc1ccccc1)NC(=O)N[C@H](CO)CC2`, the z-score is -0.861.

As for `CC(=O)NCCCC[C@@H]1NC(=O)[C@H]2C[C@@H](C(=O)NCCCCCNC(=O)CS)[C@@H](c3ccc(O)cc3)N2C1=O`, the z-score was 1.14.

For the compound `COCCCNC(=O)[C@@]1(CCS(=O)(=O)c2ccccc2)N=C(c2ccc(OCCCO)cc2)O[C@H]1c1ccccc1N=[N+]=[N-]`, the z-score is -0.865.

Take `COc1ccc(NN2C(C(O)c3ccc(N(C)C)cc3)C=CC3C(=O)N(C4CCCCC4)C(=O)C32)cc1` (centres undefined): the z-score is -0.796.

Turning to `[N-]=[N+]=NCc1ccccc1[C@@H]1OC(c2ccc(OCCCO)cc2)=N[C@]1(CCS(=O)(=O)c1ccccc1)C(=O)N1CCCCC1`, the z-score is 0.287.

For the compound `COC(=O)C[C@H]1O[C@@H](CCc2ccccc2)[C@@H](C)[C@@H]1[Si](C)(C)c1ccc(OC)cc1`, the z-score was -0.938.

For `CN1C(=O)C2C=CC(C(O)c3ccccc3)N(N3CCCCC3)C2C1=O` (centres undefined), the z-score was 0.429.

For the compound `COC(=O)[C@@]1(Cc2ccc(OC)cc2)[C@H]2c3cc(C(=O)N4CCCC4)n(CCSCCO)c3C[C@H]2CN1C(=O)c1ccccc1`, the z-score is 1.6.

Regarding `COC(=O)c1c(CC[C@@H](CO)NC(=O)NCCc2c[nH]c3ccccc23)oc(C(=O)Cc2ccccc2)c1C(=O)OC`, the z-score is -1.46.

On to `O[C@@H](Cc1ccccc1)[C@@H](/C=C/C1CC1)NCc1cccc(Cl)c1`, for which the z-score is -9.37 (active).

Turning to `CN1CCC(CCCO)=CC1c1cccs1` (centres undefined), the z-score is -0.158.

For `CO[C@H]1O[C@H](CO)[C@@H](OC(=O)Nc2ccc(Br)cc2)[C@@H]2OC(=O)[C@H](Cc3cccc(Br)c3)C/C=C/C[C@@H](Cc3cccc(Br)c3)C(=O)O[C@@H]12`, the z-score was -1.89.
